# Measurements taken from PMC4242493, “Sequence specificity incompletely defines the genome-wide occupancy of Myc”.
# The full ranking holds about 33,000 sequences; the median of “normalized occupancy” is about 0.075, and the highest 2% start at about 0.095. For the sample, the highest values were picked, then their nearest neighbours and some sequences at random.
# Molecular target: MaxL homodimer (Homo sapiens, UniProt P61244 1-160)
# Experiment: universal protein-binding microarray (PBM); PBS-based mixture, 10 nM His-tagged protein dimer, 2% milk, 200 ng/uL BSA, 50 ng/uL salmon testes DNA, 0.02% TX-100; detection with Alexa 488 anti-His antibody;; high values mean tight binding
# Settings: protein: recombinant; tags: C-terminal His-tag (pET21a); chain copies: 2; dsDNA, one strand shown
# How it was run: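 His-tagged protein dimer at 10 nM was bound to Agilent 4 x 44 K 'all 10-mer' universal arrays and detected with 10 ng/μL fluorophore-conjugated anti-His antibody on a GenePix 4400A, giving an intensity per 8-mer. Binding occupancy normalises each intensity to the top-ranked one.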
# Chain of MaxL homodimer (P61244 whole entry): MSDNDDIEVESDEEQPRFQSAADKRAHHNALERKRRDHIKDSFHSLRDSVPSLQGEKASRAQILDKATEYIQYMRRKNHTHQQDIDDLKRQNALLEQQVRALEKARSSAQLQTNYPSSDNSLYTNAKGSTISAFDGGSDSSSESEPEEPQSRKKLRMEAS
row,Sequence,binding signal [normalized occupancy]
1,TAACTGCA,0.0726
2,GCCCACGA,0.0823
3,GATGTGGC,0.0839
4,ACGGTGGC,0.079
5,ACATGTAA,0.0953
6,AGACGTGG,0.0819
7,AAAGGCAG,0.0731
8,AAATGCTA,0.0773
9,CACGCTAA,0.0891
10,AACGTGTC,0.101
11,CACGCCTG,0.0966
12,ATGTGAGC,0.0803
13,ACCGCATC,0.0749
14,CTATGGCA,0.0779
15,CCATGGCC,0.0766
16,AATGTGGA,0.0903
17,GCGTGAGC,0.091
18,ACGTTCCC,0.0819
19,ACATGGCG,0.098
20,TATGCACA,0.0883
21,CAAACGTA,0.0729
22,CAAACAGG,0.0747
23,GCGTGGCC,0.0977
24,AACATATG,0.1
25,AATTACAG,0.0778
26,ATCGCATA,0.082

row,Sequence,binding signal [normalized occupancy]
1,GAACACAA,0.0743
2,CTGGGGAA,0.0741
3,CAGCATGG,0.13
4,ACTTCGGG,0.0726
5,CCATGCGA,0.1
6,AGTCAGGC,0.0722
7,CGGATGCC,0.0725
8,TAGCATGA,0.0921
9,CCTCGCCG,0.0725
10,ACGCACAT,0.0968
11,CACGAGTC,0.0906
12,ACATGAGA,0.0971
13,CTCAGTAC,0.0743
14,CGATGATA,0.0772
15,AACCCATA,0.0815
16,CGTACGCC,0.0757
17,CCACCTCG,0.0794
18,ATGTGTCC,0.0851
19,AACCCCCC,0.0825
20,AGCCCTTG,0.0731
21,CATCCACG,0.108
22,TGGGTGAA,0.0791
23,ACCACGGT,0.0803
24,AAACGACC,0.0727
25,GGAGAGCA,0.0742
26,ACGAACAG,0.0753

row,Sequence,binding signal [normalized occupancy]
1,ATGATAAA,0.0793
2,ACACATCA,0.0839
3,AGATTTGC,0.0766
4,GGATCGGA,0.0725
5,CCATGTGC,0.209
6,AACGAGGA,0.088
7,GATGTGAA,0.0819
8,CTACAGAG,0.0735
9,GTCCTCAC,0.0765
10,CCGCATGA,0.113
11,CATGAGGG,0.109
12,GATGCGAC,0.0759
13,CTCCATGC,0.0969
14,CGACATTC,0.0758
15,ACATGCAG,0.097
16,CAGCATCC,0.0746
17,GGCCACTA,0.0777
18,AGCGTCGC,0.0721
19,ACCCCATA,0.0838
20,ATTATTTG,0.0793
21,CCGTGTAC,0.0796
22,ATATGCGC,0.085
23,CCATGCCC,0.0935
24,ACAACGTG,0.149
25,ATCGTGTA,0.0829
26,ATACGTAT,0.0856

row,Sequence,binding signal [normalized occupancy]
1,CAAAATTG,0.0748
2,GGCGCACA,0.0793
3,CATGGGAC,0.0894
4,CGAATAAA,0.0729
5,GTGTGCAA,0.0818
6,CCATGACC,0.0831
7,CTTAATCA,0.073
8,CTTGCGTA,0.0773
9,ATACATGA,0.0834
10,AGGCTCAT,0.0751
11,ACGTGTGC,0.109
12,ATCACGTA,0.0829
13,AGTGTGCA,0.0821
14,TAACGTGA,0.0935
15,GACGTGCA,0.0797
16,CCATGAGG,0.112
17,CCGTGCTC,0.0737
18,ACGTGCAG,0.101
19,CCCGTGAC,0.0826
20,GATGCCCC,0.0764
21,ACCGTGAC,0.0781
22,ATGCAATG,0.08
23,GTCAAGGA,0.0749
24,CACATGCC,0.134
25,AGCATACA,0.087
26,CTACGTGC,0.0865

row,Sequence,binding signal [normalized occupancy]
1,AGCACGTA,0.0853
2,CAGGTGGG,0.101
3,GATCACGC,0.0977
4,AATGAACC,0.0718
5,GCTCGTGA,0.0843
6,CGCAATCC,0.0789
7,AATTAGTG,0.0813
8,CTGCTCTC,0.0736
9,AGCCATGA,0.0819
10,CATGCGTC,0.113
11,ACGTGCCG,0.0929
12,AGATAATC,0.0755
13,ATGCCCTG,0.0757
14,AGAATGGA,0.0768
15,GCCCCCCC,0.0757
16,AGGTGATA,0.0839
17,GCAAGGTA,0.0757
18,AGCATGGA,0.1
19,GACGCGGC,0.0758
20,ACAGCATG,0.127
21,ATCGTTCG,0.0755
22,ATACACGC,0.102
23,CTCAACAA,0.0728
24,ACGTGATC,0.108
25,TATGCGCA,0.0804
26,CATGCGTA,0.122

row,Sequence,binding signal [normalized occupancy]
1,GAAGTGCA,0.0728
2,GGTGATCA,0.0835
3,CAAGCGAA,0.0755
4,ATGGGTAG,0.0856
5,CCTCGTTC,0.0806
6,CAGCGTGC,0.118
7,CGTGCTGA,0.095
8,ACACATCT,0.0851
9,GCTCCTAA,0.0767
10,AATCGTTA,0.0761
11,AGCGTTCA,0.0757
12,AGGCACGC,0.0914
13,CACAATGG,0.0783
14,CTTATGGC,0.0778
15,TAGATTGA,0.0791
16,AAGCACGG,0.0779
17,GGTAGTCA,0.0743
18,CCTGGCTC,0.0726
19,ATAGCTTC,0.074
20,AATCTAAA,0.0727
21,CCTTAGGC,0.0728
22,AGAGCCGA,0.0723
23,TCACGCGA,0.11
24,GAGCGTGA,0.0923
25,ACAACTGT,0.0734
26,CTTCACCA,0.085

row,Sequence,binding signal [normalized occupancy]
1,GCATGTGA,0.157
2,AGGGTTGC,0.0731
3,AACCACGT,0.123
4,AGCATATA,0.0807
5,TGGGTCAA,0.0772
6,CACGAGAA,0.0893
7,CAGGCATG,0.0964
8,ACAAATGT,0.079
9,CTGGTCGC,0.0732
10,ACATGCGC,0.109
11,CGGCGTGA,0.0839
12,CGTGATCA,0.0962
13,CACGCATG,0.121
14,ATCACATA,0.0859
15,ACATGTTC,0.0965
16,CGTGTTAA,0.0819
17,CGTGCTCC,0.085
18,GCCATGAC,0.0739
19,AAGCATGG,0.11
20,TACGCTGA,0.0736
21,ACCCGTCA,0.0779
22,GCATGTTA,0.0976
23,AGTATGTC,0.0803
24,GATGTAGA,0.0799
25,GCATGGGA,0.0967
26,AGTCCCCC,0.0801

row,Sequence,binding signal [normalized occupancy]
1,AAGCATAA,0.0767
2,TAAATAAA,0.0766
3,AATGCGCC,0.0731
4,CGCATGAC,0.105
5,CACCATGG,0.0885
6,ACATGTCC,0.0918
7,CCATGCCG,0.1
8,ATGGATGC,0.082
9,AAAAAGCA,0.078
10,CACGAGCC,0.0812
11,ATAGCATC,0.0799
12,ACGCATAG,0.0818
13,AGGCATCC,0.0757
14,GGCATGCC,0.0932
15,ATATATGC,0.0867
16,CACATGAC,0.129
17,GTGCTGGA,0.0813
18,GAGCATAC,0.0789
19,ACGTGAAA,0.097
20,ACCACGCC,0.102
21,CACACGCC,0.0955
22,AATGCTAG,0.079
23,ACGAGGTC,0.0849
24,CGCTTGTA,0.0739
25,AACAACCA,0.0769
26,CAATCGAC,0.0743

row,Sequence,binding signal [normalized occupancy]
1,AAGTGGTG,0.0758
2,CTGCGGCA,0.0732
3,ACATGTAG,0.101
4,CATGGCAA,0.0963
5,CATGGCAG,0.0887
6,AACACATA,0.0823
7,GCACGCTA,0.101
8,TCAAATAA,0.0786
9,AGACGTGA,0.0821
10,ATATATGG,0.0895
11,CCTCATGC,0.109
12,GATCATCC,0.0784
13,CCATGGTC,0.0849
14,CATGTCGG,0.088
15,GGTACGAC,0.0721
16,CATGTGGA,0.157
17,AACGTTGT,0.0817
18,CTTGAGTC,0.0726
19,CATGGAGG,0.0891
20,CATGCCGG,0.0917
